Active and inactive are the calls of the source.
Key:
[1] = tested on: Human papillomavirus type 1a protein E7 (residues 44-93); assay: HPV1a E7 fragment binders on microarrays, primary screen, biochemical, small-molecule microarray, residues 44-93, 635 nm fluorescence (AID 1108); conditions: small-molecule microarray binding, fluorescence 635 nm; higher = more signal;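 further: E7 fragment applied at 1 µg/mL in TBST for 1 h at 4 C; score combines spot fluorescence with its signal to noise ratio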
[2] = modulators of HCV replicon luciferase signal, primary screen, HCV replication inhibitor project, Huh7 cells, luciferase reporter (AID 1109); conditions: 48 h, higher = more signal;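 further: huh7 hepatoma cells harbouring a luciferase neomycin HCV replicon reporter; luciferase luminescence as measure of HCV replicon replication; test concentration not given here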
[3] = target: Left-right determination factor 2 (Homo sapiens) (UniProt O00292); assay: LEFTY2 binders on small-molecule microarrays, primary screen, biochemical, small-molecule microarray, 635 nm fluorescence scan (AID 1110); conditions: LEFTY2 binding, higher = more signal
[4] = target: Calmodulin-1 (Homo sapiens) (UniProt P0DP23); assay: CALM1 binders on microarrays, EGTA buffer, profiling panel, biochemical, small-molecule microarray, Cy5-labelled CALM1 (AID 1111); conditions: Cy5-CALM1 binding fluorescence, higher = more signal;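 further: labelled calmodulin applied in Tris saline Tween buffer holding calcium plus EGTA and DTT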
[5] = target: Calmodulin-1 (Homo sapiens) (UniProt P0DP23); assay: calcium-bound CALM1 binders on microarrays, profiling panel, artefact control for SMM control-protein annotation, biochemical, small-molecule microarray, Cy5-labelled CALM1, plus calcium (AID 1112); conditions: Cy5-CALM1 binding fluorescence, higher = more signal;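 further: score merges spot fluorescence with signal to noise from triplicate slides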
[6] = small-molecule microarray binders of probe aWnt5a, primary screen, biochemical, biotinylated probe, 635/667 nm fluorescence (AID 1113); conditions: higher = more signal;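 further: score merges 667 nm fluorescence intensity with signal-to-noise per printed feature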
[7] = small-molecule microarray binders of probe aShh, primary screen, biochemical, biotinylated probe, 635/667 nm fluorescence (AID 1114); conditions: higher = more signal;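 further: probe is biotin-labelled aShh protein from a stem cell growth factor screen; measures binding of labelled protein to compounds printed on the slide; score merges feature fluorescence at 667 nm with signal-to-noise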
[8] = small-molecule microarray binders of probe aNog, primary screen, biochemical, biotinylated probe, 635/667 nm fluorescence (AID 1115); conditions: higher = more signal;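 further: probe is biotinylated aNog protein used at 0.15 µg/mL for 1 h at 4 C; z-score combines 667 nm fluorescence of each spot with its signal to noise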
[9] = target: Torsin-1A-interacting protein 1 (Homo sapiens) (UniProt Q5JTV8); assay: LAP1 binders from COS7 cell lysate, primary screen, small-molecule microarray, 635/667 nm fluorescence (AID 1116); conditions: COS7-hLAP1 lysate binding, 635 nm fluorescence, higher = more signal
[10] = target: Alpha-bungarotoxin (Bungarus multicinctus) (UniProt P60615); assay: alpha-bungarotoxin binders on microarray, profiling panel, artefact control for SMM control protein annotation, biochemical, small-molecule microarray, Alexa647 label, 635/667 nm fluorescence (AID 1117); conditions: alpha-BTX-A647 binding fluorescence, higher = more signal
Albumin (Bos taurus) = Albumin (Bos taurus) (UniProt P02769); assay: bovine serum albumin binders on microarray, profiling panel, artefact control for SMM control protein annotation, biochemical, small-molecule microarray, Alexa647 label, 635/667 nm fluorescence (AID 1118); conditions: BSA-A647 binding, fluorescence 635 nm, higher = more signal;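 further: score merges 667 nm emission intensity and signal-to-noise per printed compound spot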
[11] = small-molecule microarray binders of probe aXIP, primary screen, biochemical, NeuroSMM set, 635/667 nm fluorescence (AID 1119); conditions: higher = more signal, called active from +8 up or from −8 down;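 further: probe is the protein aXip251-270 applied at 1 µg/mL to compound-printed slides; binding of probe to printed compounds measured as 667 nm fluorescence plus signal to noise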
[12] = small-molecule binders of probe aNOTCH3, primary screen, biochemical, small-molecule microarray, 635/667 nm fluorescence (AID 1120); conditions: higher = more signal;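 further: probe is a biotin-tagged antibody raised against NOTCH3 rather than NOTCH3 protein; score merges spot fluorescence near 667 nm with spot signal to noise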
[13] = small-molecule binders of probe aNOTCH2, primary screen, biochemical, small-molecule microarray, 635/667 nm fluorescence (AID 1121); conditions: higher = more signal;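 further: score merges feature fluorescence read at 667 nm with its signal to noise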
[14] = target: Carbonic anhydrase 2 (Homo sapiens) (UniProt P00918); assay: CAII small-molecule binders, profiling panel, biochemical, small-molecule microarray, Alexa647-labelled CAII (AID 1122); conditions: CAII-A647 binding fluorescence, higher = more signal
[15] = COS7 lysate on small-molecule microarray, probe aHis, 635 nm (AID 1123); conditions: COS7 cell lysate, fluorescence, higher = more signal;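 further: z-score combines 667nm fluorescence intensity with signal-to-noise per printed compound spot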
[16] = compound binding in COS7 lysate, probe aLAP1, primary screen, cell lysate, small-molecule microarray (AID 1124); conditions: probe aLAP1, fluorescence, higher = more signal;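 further: lysate comes from COS7 cells expressing LAP1 and is applied at 0.3 µg/mL; score merges spot fluorescence near 667 nm with signal-to-noise over triplicate slides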
Sam68 (KHDRBS1) = assay: Sam68 small-molecule binders, primary screen, biochemical, small-molecule microarray, 635 nm fluorescence (AID 1125); conditions: small-molecule microarray binding, higher = more signal;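 further: score merges 667 nm channel intensity with signal to noise over triplicate slides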
[17] = tested on: Chordin-like protein 2 (CHRDL2); assay: CHRDL2 small-molecule binders, primary screen, biochemical, small-molecule microarray, 635 nm fluorescence (AID 1126); conditions: small-molecule microarray binding, fluorescence 635 nm; higher = more signal;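 further: printed compound slides probed with Chrdl2 protein at 4 µg/mL for 1 h at 4 C; score merges 667 nm emission intensity with signal to noise over three replicate slides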
[18] = target: Concanavalin-A (Canavalia ensiformis) (UniProt P02866); assay: ConA small-molecule binders, primary screen, artefact control for SMM control protein annotation, biochemical, small-molecule microarray, Alexa647 label, 635 nm (AID 1127); conditions: ConA-A647 binding fluorescence, higher = more signal;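 further: z combines 667 nm emission intensity with signal-to-noise across three replicate slides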
Sequence of Concanavalin-A (Canavalia ensiformis) (P02866 whole entry, looked up): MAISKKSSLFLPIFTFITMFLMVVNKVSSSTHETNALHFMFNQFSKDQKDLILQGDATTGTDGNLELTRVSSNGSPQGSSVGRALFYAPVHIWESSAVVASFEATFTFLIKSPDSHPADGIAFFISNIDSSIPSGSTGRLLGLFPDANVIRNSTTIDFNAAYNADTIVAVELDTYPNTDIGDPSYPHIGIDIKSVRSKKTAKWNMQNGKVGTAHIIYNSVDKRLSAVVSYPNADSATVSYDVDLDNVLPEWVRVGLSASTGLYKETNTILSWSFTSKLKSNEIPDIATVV

Sequence of Torsin-1A-interacting protein 1 (Homo sapiens) (Q5JTV8 whole entry, looked up): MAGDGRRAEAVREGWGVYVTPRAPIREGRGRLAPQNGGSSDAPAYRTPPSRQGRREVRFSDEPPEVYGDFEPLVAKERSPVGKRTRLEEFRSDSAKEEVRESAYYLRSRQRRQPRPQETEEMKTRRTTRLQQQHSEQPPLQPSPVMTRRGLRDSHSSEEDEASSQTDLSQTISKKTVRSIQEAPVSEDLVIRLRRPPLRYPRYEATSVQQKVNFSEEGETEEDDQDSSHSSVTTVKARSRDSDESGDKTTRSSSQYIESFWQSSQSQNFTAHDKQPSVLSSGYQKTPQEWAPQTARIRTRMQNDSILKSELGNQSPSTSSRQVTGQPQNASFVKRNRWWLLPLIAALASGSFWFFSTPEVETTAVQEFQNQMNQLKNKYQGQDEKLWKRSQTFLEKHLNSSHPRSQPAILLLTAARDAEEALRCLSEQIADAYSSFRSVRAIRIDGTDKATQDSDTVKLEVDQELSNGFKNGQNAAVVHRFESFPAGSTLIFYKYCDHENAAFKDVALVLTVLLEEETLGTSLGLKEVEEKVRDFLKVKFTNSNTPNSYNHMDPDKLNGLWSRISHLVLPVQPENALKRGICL
Sequence of Alpha-bungarotoxin (Bungarus multicinctus) (P60615 whole entry, looked up): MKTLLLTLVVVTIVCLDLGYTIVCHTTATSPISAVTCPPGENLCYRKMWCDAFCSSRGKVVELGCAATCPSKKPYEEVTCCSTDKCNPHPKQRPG
Sequence of Left-right determination factor 2 (Homo sapiens) (O00292 whole entry, looked up): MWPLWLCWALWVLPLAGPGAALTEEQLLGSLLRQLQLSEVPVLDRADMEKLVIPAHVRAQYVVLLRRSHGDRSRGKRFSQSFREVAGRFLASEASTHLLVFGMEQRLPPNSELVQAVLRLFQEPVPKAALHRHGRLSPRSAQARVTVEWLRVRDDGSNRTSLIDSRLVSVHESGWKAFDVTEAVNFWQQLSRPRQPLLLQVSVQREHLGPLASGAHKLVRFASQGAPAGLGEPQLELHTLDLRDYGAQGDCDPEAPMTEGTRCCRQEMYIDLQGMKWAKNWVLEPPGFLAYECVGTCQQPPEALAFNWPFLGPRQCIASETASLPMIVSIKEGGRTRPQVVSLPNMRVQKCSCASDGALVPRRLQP
Sequence of Albumin (Bos taurus) (P02769 whole entry, looked up): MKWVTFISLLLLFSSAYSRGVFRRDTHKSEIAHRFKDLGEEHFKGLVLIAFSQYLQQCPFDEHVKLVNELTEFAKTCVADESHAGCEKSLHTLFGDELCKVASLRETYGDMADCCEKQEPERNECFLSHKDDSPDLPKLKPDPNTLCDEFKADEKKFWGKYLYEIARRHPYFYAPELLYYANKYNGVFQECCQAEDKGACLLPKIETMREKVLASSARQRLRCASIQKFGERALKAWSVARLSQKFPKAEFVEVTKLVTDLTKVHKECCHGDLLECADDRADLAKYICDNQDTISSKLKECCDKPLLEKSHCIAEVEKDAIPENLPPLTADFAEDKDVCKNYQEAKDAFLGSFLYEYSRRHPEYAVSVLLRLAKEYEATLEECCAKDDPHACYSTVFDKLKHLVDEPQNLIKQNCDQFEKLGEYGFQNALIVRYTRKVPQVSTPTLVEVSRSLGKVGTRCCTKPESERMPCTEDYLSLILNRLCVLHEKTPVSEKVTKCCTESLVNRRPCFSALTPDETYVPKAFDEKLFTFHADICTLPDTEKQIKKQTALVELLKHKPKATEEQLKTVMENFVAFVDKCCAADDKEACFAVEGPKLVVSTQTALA

SMILES | composite z-score [1] | z-score [2] | composite z-score [3] | composite z-score [4] | composite z-score [5] | composite z-score [6] | composite z-score [7] | composite z-score [8] | composite z-score [9] | composite z-score [10] | composite z-score (Albumin (Bos taurus)) | composite Z-score [11] | composite z-score [12] | composite z-score [13] | composite z-score [14] | composite z-score [15] | composite z-score [16] | composite z-score (Sam68 (KHDRBS1)) | composite z-score [17] | composite z-score [18]
CC[C@H]1C2=C3C(CC[C@H]4C(OCc5ccc(F)cc5C(F)(F)F)OC[C@](C)([C@@H]34)N(C(=O)OC(C)(C)C)C2)C(COC)C1COC (stereo not given in full) | 0.732 | -0.25 | -0.696 | 0.914 | 0.771 | 0.0768 | -0.214 | 1.33 | -0.0575 | 0.0915 | 0.515 | 0.0377 (inactive) | 0.0851 | -0.0372 | 0.687 | 1.1 | -0.115 | 0.0783 | -0.882 | 0.401
O=C(NCCCCCNC(=O)/C(Cc1ccccc1)=N/O)OCc1ccccc1 | -0.0938 | -1.24 | 0.629 | -0.503 | -0.592 | -0.0445 | -0.426 | -0.633 | 0.154 | 0.269 | -0.0396 | -0.136 (inactive) | -0.165 | -0.195 | -0.162 | -0.564 | 0.148 | -0.0603 | 0.366 | -0.485
COc1ccc(-c2cc3c(c(CCc4ccccc4)n2)[Si](C(C)C)(C(C)C)OC3)cn1 | -0.681 | -0.42 | 0.209 | -0.113 | 0.151 | -0.15 | -0.147 | -0.115 | -0.0389 | 0.104 | -0.0428 | 0.147 (inactive) | -0.152 | -0.169 | -0.173 | 0.132 | -0.376 | -0.296 | 0.105 | -0.0689
O=C1C2C=CC(C(O)c3ccc(F)cc3)N(n3cnnc3)C2C(=O)N1Cc1ccccc1 (stereo not given) | -0.305 | -0.574 | -0.856 | -0.171 | 0.451 | -0.0781 | -0.203 | 0.146 | 0.419 | -0.39 | -0.224 | 0.878 (inactive) | 0.0065 | -0.14 | 0.561 | 0.747 | -0.138 | -0.256 | -0.62 | -0.129
C=C(C)c1cc2c(c(CCCCCC)n1)[Si](C(C)C)(C(C)C)OC2 | -1.01 | -0.35 | -1.08 | -0.689 | 0.603 | -0.145 | -0.123 | -0.295 | -1.07 | -0.676 | -0.923 | -0.335 (inactive) | -0.296 | -0.146 | -0.484 | -0.369 | -0.603 | -0.631 | -1.41 | -0.277
C[N+](C)(C)CCCCCCNC(=O)[C@H]1C[C@H]2C(=O)NCC(=O)N2[C@H]1c1ccc(O)cc1 | 1.34 | 1.4 | 1.03 | 0.14 | -1.16 | -0.0846 | 0.21 | -0.507 | -0.489 | 0.713 | -0.0386 | 1.17 (inactive) | -0.114 | -0.149 | 0.422 | 1.21 | 0.255 | 1.12 | 0.856 | 0.758
COC(=O)C(CC#Cc1ccc2c(c1)[C@]1(C(=O)N2)[C@H](c2ccccc2OCCO)N2[C@H](c3ccccc3)[C@H](c3ccccc3)OC(=O)[C@H]2[C@@H]1C(=O)NC[C@H](O)c1ccccc1)C(=O)OC | 1.39 | -2.08 | 0.261 | 0.0614 | -0.316 | 0.285 | 2.44 | 0.108 | 2.19 | 0.971 | 0.42 | 0.231 (inactive) | -0.19 | 0.0537 | 0.544 | 1.83 | 0.445 | 0.947 | 0.285 | 1.12
COCCCNC(=O)[C@@]1(Cc2ccccc2N=[N+]=[N-])N=C(c2ccc(OCCCO)cc2)O[C@H]1c1ccccc1 | 1.41 | -1.54 | -0.394 | 0.906 | -0.257 | 0.269 | 0.142 | 1.76 | 1.63 | 0.643 | 0.533 | 0.93 (inactive) | 0.0749 | 0.0202 | 0.35 | 1.99 | 1.25 | 1.04 | 0.099 | 0.79
C=CCOC(=O)[C@H]1[C@@H]2C(=O)O[C@@H](c3ccccc3)[C@@H](c3ccccc3)N2[C@@H](c2ccc(OCCOC(=O)[C@H]3C[C@H]4C(=O)N[C@@H](CC(C)C)C(=O)N4[C@H]3c3cccc(OCCO)c3)cc2)[C@]12C(=O)Nc1ccc(I)cc12 | 1.31 | -1.51 | 1.08 | 0.621 | 0.0537 | -0.168 | -0.0769 | -0.141 | -0.302 | 0.473 | -0.172 | 0.628 (inactive) | 0.233 | -0.107 | 0.518 | 1.15 | 0.239 | 1.32 | 1.29 | 1.11
COc1ccc([Si](C)(C)[C@@H]2[C@@H](CC(=O)N3Cc4ccccc4C[C@H]3CO)O[C@]3(C(=O)N(C)c4ccccc43)[C@H]2C)cc1 | 0.215 | -4.84 | 0.812 | 0.617 | -0.0353 | 0.0102 | 0.123 | -0.0692 | 0.907 | 0.794 | 0.63 | 1.22 (inactive) | 0.215 | 0.014 | 0.723 | 0.475 | -0.0284 | 1.3 | 1.13 | 1.17
COCCOC(=O)N1C(=O)[C@@]2(c3cc(C#Cc4ccc(OC)cc4)ccc31)[C@H](c1ccc(O)cc1)N1[C@H](c3ccccc3)[C@H](c3ccccc3)OC(=O)[C@H]1[C@@H]2C(=O)N1CCCCCCC1 | 0.699 | -0.48 | 0.187 | 1.54 | 0.946 | -0.151 | 0.199 | 1.48 | 2.14 | 0.63 | 0.802 | -0.182 (inactive) | 0.7 | -0.131 | 0.466 | 2.11 | 0.575 | 0.722 | -0.508 | 0.498

— PubChem BioAssay
